The campaign covered roughly 210,000 compounds. About 5,900 (2.8%) were called active. Inconclusive results (about 5%) are left out. The call rests on the fitted dose curve; in most records, active means well fitted activation curve with a large enough effect; inconclusive means small, poorly fitted or top-dose-only effect; inactive means no such curve, though single readings can be large or run the other way. Only a selection was taken, and actives are over-represented in it overall.
assay: qHTS Assay for Enhancers of SMN2 Splice Variant Expression; details: HEK293 SMN2-luciferase splicing reporter, luminescence, 30-36 h; series mostly up to 46.1 µM; activity change, positive = activation: at the top concentration; further: nearly all actives have a fitted effect of over 55% in size; on activity change, positive = activation: % of control where 0% means no effect
How it was run: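 HEK293 cells carry an SMN2 […]–luciferase reporter in which exon 7 inclusion puts luciferase in frame. Cells were plated 10-12 h before compound addition, then incubated 30-36 h at 37C. ONE-Glo luminescence was read; sodium butyrate at 4.5 mM final served as control.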
Potency means the concentration at half of the fitted maximal effect.

Row | SMILES | activity change, positive = activation | Potency
1 | CCCC12CN3CC(CCC)(CN(C1)C3c1c[nH]c3ccc(OC)cc13)C2=O (stereo unspecified) | -5.47% (inactive) | 
2 | COc1ccc(-c2nc3nc(C)cc(C)n3c2Nc2c(C)cccc2C)cc1 | 6.57% (inactive) | 
3 | COc1ccc(Cn2cc(C(=O)c3ccc(C)cc3)c(=O)c3cc(OC)c(OC)cc32)cc1 | -5.96% (inactive) | 
4 | Cc1ccc(-n2nc(C)c(C(=O)O)c2-n2cccc2)cc1 | 3.71% (inactive) | 
5 | Cc1sc(C2C(C#N)=C(N)N(c3cccc(Cl)c3)C3=C2C(=O)CCC3)cc1CN1CCOCC1 (stereo unspecified) | 8.27% (inactive) | 
6 | CCc1ccc2oc(-c3ccc(C)c(NC(=O)/C=C/c4ccco4)c3)nc2c1 | 4.88% (inactive) | 
7 | CCc1ccc(CN(Cc2ccco2)C(=O)c2ccccc2Cl)cc1 | -13.4% (inactive) | 
8 | COc1ccc(C=Nc2cccc3ncccc23)cc1 | 7.26% (inactive) | 
9 | O=C(Nc1cccc(C(=O)N2CCCC2)c1)c1ccccc1 | 9.99% (inactive) | 
10 | O=C(COc1ccc(Cl)cc1)Nc1ccc(-c2nc3cc(Cl)ccc3o2)c(O)c1 | 21.9% (inactive) | 
11 | CCCCSc1nnc(-c2ccc(C)cc2)o1 |  | 11.2 µM (active)
12 | CCNC(=O)N1CCNC(=O)C1CC(=O)Nc1ccc(C(=O)OCC)cc1 (stereo unspecified) | -30.7% (inactive) | 
13 | CCCCCCn1nnc2sc(-c3ccccc3)cc2c1=O | -11.4% (inactive) | 
14 | Cc1cc(C)c2oc(C(=O)Nc3ccc(S(=O)(=O)N4CCCCCC4)cc3)cc(=O)c2c1 | 6.66% (inactive) | 
15 | COc1ccc2nc(Nc3nc4ccc(NC(C)=O)cc4s3)sc2c1 | -6.86% (inactive) | 
16 | COc1ccc2c(c1)CCc1c(C(=O)Nc3cc(C)ccc3O)noc1-2 | 21.9% (inactive) | 
17 | Cc1nc2nc(NCc3cccc(Br)c3)[nH]n2c(=O)c1Cc1ccccc1 | 0.373% (inactive) | 
18 | Cc1ccc2nc(CC(=O)c3ccc4ccccc4c3)c(=O)[nH]c2c1 | -3.77% [at 9.22 µM] (inactive) | 
19 | O=C(Nc1ccc(OC(F)(F)F)cc1)C1CCCN(S(=O)(=O)c2ccc(Br)s2)C1 (stereo unspecified) | -5.28% (inactive) | 
20 | CC(=O)Cc1nsc(NC(=O)c2csc3c2CCCC3)n1 | 4.95% (inactive) | 
21 | CCOc1cccc(/C=C/c2ccc3ccccc3n2)c1OC(C)=O |  | 1.58 µM (active)
22 | CCOc1ccc(NC(=O)CSc2c3c(nc4ccccc24)CCCC3)cc1 | -16.5% (inactive) | 

Row | SMILES | activity change, positive = activation | Potency
23 | COc1ccc(OC)c(NC(=O)/C=C/c2ccc(C)o2)c1 | -0.29% (inactive) | 
24 | CN(C)c1ccnc2sc(C(=O)c3ccccc3)c(N)c12 |  | 14.1 µM (active)
25 | O=C(CSc1oc(-c2ccco2)nc1S(=O)(=O)c1ccc(Cl)cc1)c1ccccc1 | 11.5% (inactive) | 
26 | CCCc1ccc(-c2csc(NC(=O)Cc3cccs3)n2)cc1 | -91.3% (inactive) | 
27 | CCCC(=O)Nc1ccc2oc(-c3ccc(O)c(Br)c3)nc2c1 |  | 11.2 µM (active)
28 | Cc1ccc(-c2csc(NC(=O)Cc3cccs3)n2)cc1C | -12.8% (inactive) | 
29 | CC(C)Cc1cc(C(=O)NCCc2ccccc2)no1 |  | 12.6 µM (active)
30 | CN(Cc1ccccc1)C(=O)c1cn(C)c2ccc(S(=O)(=O)N3CCCCC3)cc2c1=O | 1.18% (inactive) | 
31 | COc1ccc(/C=N/NC(=O)c2cccc(C(F)(F)F)c2)cc1 | 2.79% (inactive) | 
32 | Cc1ccc(CCNC(=O)Cn2c(-c3cccs3)cc3cc(F)ccc32)cc1 | -4.22% (inactive) | 
33 | Cn1ncc(Br)c1C(=O)NCc1cccs1 | 2.37% (inactive) | 
34 | O=C(Nc1ccc2c(c1)OCCO2)C1CCCN(c2ncccn2)C1 (stereo unspecified) |  | 3.98 µM (active)
35 | CCc1cc2c(cc3c(=O)n(CC(=O)NCCc4ccc(OC)c(OC)c4)ncn32)s1 | -1.71% (inactive) | 
36 | CC1CCC2(CC1)N=C(c1ccccc1)C(=O)N2CC(=O)Nc1ccc(F)c(Cl)c1 (stereo unspecified) | 6.66% (inactive) | 
37 | O=C(c1ccc2c(c1)N(Cc1ccc(Cl)cc1)C(=O)c1ccccc1S2(=O)=O)N1CCCCC1 | -11.6% (inactive) | 
38 | CC(=O)c1sc(N/N=C\c2ccc(C)cc2)nc1C |  | 10 µM (active)
39 | N/C(=N\OC(=O)c1cc(-c2ccccc2)nc2ccccc12)c1ccncc1 | -9.96% (inactive) | 
40 | O=C(c1cccc2ccccc12)N1CCN(c2ccccc2F)CC1 | -6.5% (inactive) | 
41 | CCC(=O)N1CCc2cc(S(=O)(=O)NC(Cc3ccccc3)C(=O)NCc3ccc(C)cc3)ccc21 (stereo unspecified) | 2.27% (inactive) | 
42 | COc1ccc(N=Cc2c(O)[nH]c3ccccc23)cc1OC |  | 14.1 µM (active)
43 | CCOC(=O)c1c(C)[nH]c2c1-c1ccccc1C(=O)C2=O | -106% (inactive) | 
44 | COc1ccccc1-c1ccnc2[nH]n(-c3ccccc3)c(=O)c12 | 4.34% (inactive) | 

Row | SMILES | activity change, positive = activation | Potency
45 | COc1cccc(-c2nc(S(=O)(=O)c3ccc(C)cc3)c(NCc3ccccc3)o2)c1 | 14.4% (inactive) | 
46 | Cc1cc(NC(=O)CC(C)C)cc(-c2nc3ncccc3o2)c1O | -7.35% (inactive) | 
47 | CCCCOc1ccc(-c2nnc(-c3ccco3)o2)cc1 |  | 14.1 µM (active)
48 | Cc1ccc(N/C=C/C(=O)c2ccccc2)cc1C |  | 2.51 µM (active)
49 | O=C(c1ccc(Cl)cc1)n1nc(-c2cccnc2)nc1NCc1ccc(F)cc1 | 1.47% (inactive) | 
50 | COc1ccc(-c2nn(-c3ccccc3)cc2/C=C\C(=O)Nc2ccc(C(=O)O)cc2)cc1 | -2.02% (inactive) | 
51 | COc1ccc(-c2cc(-c3ccccc3)nc3c2COc2ccc(Cl)cc2-3)cc1 | 2.81% (inactive) | 
52 | COc1ccc(CCNCc2c(C(=O)O)c(C)n(Cc3cccc(C)c3)c2C)cc1OC | 2.2% (inactive) | 
53 | COc1ccc(NC(=O)c2ccc(C#CC(C)(C)O)cc2)cc1 | -25.7% (inactive) | 
54 | O=C(Nc1ccc2c(c1)OCCO2)c1ccc(Cl)c(S(=O)(=O)N2CCCCC2)c1 | -62.2% (inactive) | 
55 | COC(=O)c1ccccc1NC(=O)Cn1c(=O)n(-c2cccc(C(F)(F)F)c2)c(=O)c2c(C)c(C)sc21 | 1.12% (inactive) | 
56 | Cc1ccc(CCNC(=O)c2ccc3c(c2)N(Cc2cc(C)ccc2C)C(=O)c2ccccc2S3=O)cc1 (stereo unspecified) | -9.89% (inactive) | 
57 | COc1ccc(-c2nc(-c3ccccc3)no2)c(OC)c1 |  | 0.447 µM (active)
58 | O=P(O)(O)C(O)c1ccc2ccccc2c1 (stereo unspecified) | -1.73% (inactive) | 
59 | O=C(C1CC1)N1CCc2cc(Br)cc(S(=O)(=O)N3CCN(c4ccccc4F)CC3)c21 | -0.303% (inactive) | 
60 | Nn1c(SCC(=O)Nc2nccs2)nncc1=O | 22.1% (inactive) | 
61 | CSCCC(Nc1nc2ccccc2s1)C(=O)O (stereo unspecified) | 0.0276% (inactive) | 
62 | COc1ccc(C2=NC3(CCCCC3)N(CC(=O)Nc3ccc(C(C)C)cc3)C2=O)cc1 | 2.69% (inactive) | 
63 | O=C1CC(c2nnc(Cc3ccc(Cl)cc3)o2)CN1c1ccccc1 (stereo unspecified) | 10.3% (inactive) | 
64 | COc1ccc(Cl)cc1C(=O)NCc1cn(C)nc1C | 1.02% (inactive) | 
65 | Cc1cc(C)c2nc(NC(=O)c3ccc4c(c3)OCO4)sc2c1 | 3.44% (inactive) | 
66 | COc1ccc(C(=O)Nc2ccc(F)cc2F)cc1 |  | 10 µM (active)

— PubChem BioAssay AID1458 (National Center for Advancing Translational Sciences (NCATS), 2008)
